Calls of active or inactive are those of the source. Unless noted, no rule for the calls is given here.
How the values were obtained:
[1] = tested on: XIP peptide (Xip251-270) binding; experiment: XIP fragment 251-270 binding compounds – biochemical, small-molecule microarray, fluorescence 635/667 nm, 0.1 µg/mL protein, primary screen (AID 1182); details: fluorescent protein binding, 635 nm, higher = more signal, called active from +8 up or from −8 down
XIP peptide (Xip251-270) = experiment: compounds binding XIP fragment 251-270 – biochemical, small-molecule microarray, fluorescence 635/667 nm, 0.5 µg/mL protein, primary screen (AID 1183); details: fluorescence 635 nm, higher = more signal
[2] = blood-stage malaria parasite viability loss – strain 3D7, DAPI fluorescence, 100 nL, primary screen (AID 1184);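 also: parasites grown inside human red blood cells in medium with human serum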; details: P. falciparum 3D7 growth, 3 d, higher = more signal
[3] = molecular target: Homeobox protein Hox-A13 (Mus musculus) (UniProt Q62424); experiment: disruptors of Hoxa13 oligonucleotide interaction – biochemical, fluorescence polarization, labeled oligonucleotide, primary screen (AID 1185); details: Hoxa13:DNA binding, 15 min, higher = more signal, called active from +8 up or from −8 down
Homeobox protein Hox-A13 (Mus musculus), sequence (Q62424 whole entry, looked up): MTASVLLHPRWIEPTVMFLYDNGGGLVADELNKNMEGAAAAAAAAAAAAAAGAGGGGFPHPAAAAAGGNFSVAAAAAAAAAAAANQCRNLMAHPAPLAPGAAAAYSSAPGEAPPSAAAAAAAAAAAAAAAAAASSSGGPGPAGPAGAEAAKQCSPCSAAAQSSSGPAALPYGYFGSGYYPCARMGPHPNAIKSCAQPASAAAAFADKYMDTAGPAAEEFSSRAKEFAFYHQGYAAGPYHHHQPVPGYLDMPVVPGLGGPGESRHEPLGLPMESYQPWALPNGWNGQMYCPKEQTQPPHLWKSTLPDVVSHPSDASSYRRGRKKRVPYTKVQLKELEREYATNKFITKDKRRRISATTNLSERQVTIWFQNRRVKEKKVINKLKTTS

[4] = blockers of DNA damage checkpoint Chk1 activation – imaging, HeLa, hydroxyurea, phospho-Chk1 antibody, percent positive cells, primary screen (AID 1186); details: hydroxyurea-induced phospho-Chk1 immunofluorescence imaging, higher = more signal
[5] = blockers of DNA damage checkpoint Chk1 activation – imaging, HeLa, hydroxyurea, phospho-Chk1 nuclear intensity, primary screen (AID 1187); details: hydroxyurea-induced phospho-Chk1 immunofluorescence imaging, higher = more signal

SMILES | composite z-score [1] | composite z-score (XIP peptide (Xip251-270)) | z-score [2] | z-score [3] | z-score [4] | z-score [5]
COc1ccc(CCNC(=O)[C@@]2(C)c3ccccc3C(=O)N(Cc3cc(C(F)(F)F)cc(C(F)(F)F)c3)[C@H]2c2ccc(CO)cc2)cc1 | 0.517 (inactive) | 0.702 | -1.88 | -2.88 (inactive) | -0.0741 (inactive) | 0.364 (inactive)
COCCOC(=O)N1C(=O)[C@@]2(c3cc(C#CCC(C(=O)OC)C(=O)OC)ccc31)[C@H](C(=O)N1CCCCCCC1)[C@H]1C(=O)O[C@H](c3ccccc3)[C@H](c3ccccc3)N1[C@@H]2c1ccccc1OCCO | 2.48 (inactive) | 0.483 | -2.4 | 4.77 (inactive) | 0.122 (inactive) | 0.0392 (inactive)
CCOC(=O)C1=C[C@@H](C(C)(C)C)N(S(=O)(=O)c2ccc(C)cc2)[C@H]1c1ccccc1Cl | 0.646 (inactive) | 0.705 | -1.65 | 0.649 (inactive) | 0.271 (inactive) | -0.0709 (inactive)
CN(C)C(=O)[C@]1(Cc2ccccc2CN=[N+]=[N-])N=C(c2ccc(OCCCO)cc2)O[C@@H]1c1ccccc1N=[N+]=[N-] | 0.854 (inactive) | 0.624 | -1.89 | -1.57 (inactive) | -0.72 (inactive) | -0.903 (inactive)
CC(C)C(=C=CC[C@@H](O)c1cccc(OCCO)c1)CCO | 0.202 (inactive) | 0.42 | -0.115 | -1.53 (inactive) | -0.19 (inactive) | 0.247 (inactive)
CC1CC/C=C\[C@H]2OC34C=CCN(CCN5CCOCC5)C(=O)[C@H]3N(CCCCCCO)C(=O)[C@@H]4C2C(=O)O1 (stereo partly specified) | 0.135 (inactive) | 0.935 | 1.04 | -5.39 (inactive) | -0.453 (inactive) | 0.519 (inactive)
COCCCN1C(=O)[C@@]2(Cc3ccccc31)c1ccccc1C(=O)N(Cc1ccccc1OC)[C@H]2c1ccc(CO)cc1 | -0.184 (inactive) | 0.0806 | 0.861 | -2.34 (inactive) | 0.177 (inactive) | 0.217 (inactive)
CCCCNC(=O)c1ccc(C#C[Si](C)(C)C)c(OC(C)=O)c1 | -0.0158 (inactive) | -0.351 | -1.27 | -4.82 (inactive) | 0.0588 (inactive) | 0.103 (inactive)
CN1C=C(C(=O)OCCS(C)(=O)=O)C(C(=O)OCCS(C)(=O)=O)=CC(CCCO)=CC1c1ccc(CN2CCCC2)cc1 (stereo unspecified) | 0.629 (inactive) | 0.694 | -2.24 | -4.07 (inactive) | 0.266 (inactive) | -0.0538 (inactive)
COC(=O)c1ccc([C@H](NC(=O)c2ccccc2)[C@]2(C)C[C@H]2C2CCCCC2)cc1 | -0.317 (inactive) | -0.199 | -0.631 | 3.23 (inactive) | -0.198 (inactive) | -0.123 (inactive)
C[C@H]1C2[C@H](Cc3ccccc3)NC(=O)[C@]23C(=O)NCC(=O)N2CCC[C@H]2C(=O)NC/C=C\C/C=C/C3[C@@H]2O[C@]12C (stereo partly specified) | 0.358 (inactive) | 0.341 | 0.876 | -2.22 (inactive) | 0.353 (inactive) | 0.133 (inactive)
C=CCC(OC(C)=O)[C@@H]1[C@@H](N(Cc2cccc3ccccc23)C(=O)c2ccc(-c3ccccc3)cc2)c2cc(OCCCO)ccc2N1C(=O)c1ccc2ccccc2n1 (stereo partly specified) | -0.268 (inactive) | 0.0494 | -0.198 | -1.17 (inactive) | 0.116 (inactive) | -0.14 (inactive)
CC(C)C[C@@H]1NC(=O)[C@H]2C[C@@H](C(=O)NCCCCCNC(=O)CS)[C@@H](c3ccc(O)cc3)N2C1=O | 0.563 (inactive) | 0.692 | -0.92 | -3.85 (inactive) | -0.37 (inactive) | -0.291 (inactive)
COCCOC(=O)N1C(=O)[C@@]2(c3cc(C#CCC(C(=O)OC)C(=O)OC)ccc31)[C@H](C(N)=O)[C@H]1C(=O)O[C@H](c3ccccc3)[C@H](c3ccccc3)N1[C@@H]2c1ccc(OCCO)cc1 | 0.572 (inactive) | 0.813 | -2.07 | -0.183 (inactive) | -0.153 (inactive) | 0.0973 (inactive)
COc1cccc(C[C@H]2C[C@@H](CO[Si](C(C)C)(C(C)C)C(C)C)N3C(=O)[C@@]4(C(C)=O)O[C@@]23[C@@H]2C(=O)N(C)C(=O)[C@@H]24)c1 | 0.234 (inactive) | 0.61 | -1.75 | -3.39 (inactive) | -0.365 (inactive) | -0.482 (inactive)
COC(=O)[C@@H]1N=C(c2ccc(OCCCO)cc2)O[C@@H]1c1ccccc1CN=[N+]=[N-] | 0.0222 (inactive) | 0.362 | -0.776 | -2.74 (inactive) | -0.196 (inactive) | -0.0701 (inactive)
Cc1ccccc1C(O)C1C=CC2C(=O)N(c3ccccc3)C(=O)C2N1Nc1ccccc1F (stereo unspecified) | 1.5 (inactive) | 0.646 | 0.907 | -2.9 (inactive) | 1.27 (inactive) | 1.11 (inactive)
C=CCC(OC(C)=O)[C@@H]1[C@@H](N(Cc2cc3ccccc3o2)C(=O)Cc2ccc(OC)cc2)c2cc(OCCCO)ccc2N1C(=O)Cc1ccc(OC)cc1 (stereo partly specified) | 0.394 (inactive) | -0.503 | -1.96 | -2.81 (inactive) | 0.954 (inactive) | 0.799 (inactive)
CCOC(=O)C1=CC[C@@H](c2ccccc2)N(S(=O)(=O)c2ccc(C)cc2)[C@H]1C#N | 0.452 (inactive) | 0.839 | -0.712 | -3.58 (inactive) | 0.584 (inactive) | 0.373 (inactive)
COC(=O)[C@@]1(Cc2ccc(OC)cc2)[C@@H]2[C@@H](CC(=O)[C@H]2CC(=O)C(=O)N2CCCC2)CN1C(=O)c1ccccc1 | 0.506 (inactive) | 0.807 | -0.937 | -2.95 (inactive) | -0.961 (inactive) | -1.03 (inactive)
NCCCC[C@@H]1NC(=O)[C@H]2C[C@@H](C(=O)NCc3ccc(F)cc3)[C@@H](c3cccc(OCCO)c3)N2C1=O | 0.752 (inactive) | 0.837 | 0.0979 | 5.72 (inactive) | -0.281 (inactive) | -0.45 (inactive)
COc1ccccc1CN1C(=O)c2ccccc2[C@@H](C(=O)NCCCN(C)C)[C@@H]1c1ccc(CO)cc1 | -0.0888 (inactive) | 0.66 | -2.34 | 3.27 (inactive) | -0.343 (inactive) | -0.136 (inactive)
O=C1O[C@H](c2ccccc2)[C@H](c2ccccc2)N2[C@H]1[C@@H](C(=O)NC[C@H](O)c1ccccc1)[C@]1(C(=O)Nc3ccc(C#CCCO)cc31)[C@H]2c1ccccc1OCCO | 0.419 (inactive) | 0.693 | -1.4 | -4 (inactive) | 0.125 (inactive) | 0.46 (inactive)
COc1ccc([Si](C)(C)[C@H]2[C@H](CCn3cc([C@H](O)c4ccccc4)nn3)O[C@@]3(C(=O)N(C)c4c(Br)cc(C)cc43)[C@@H]2C)cc1 | 0.424 (inactive) | 0.586 | -2.41 | -2.54 (inactive) | -0.66 (inactive) | -0.0953 (inactive)
COCCOC(=O)N1C(=O)[C@@]2(c3cc(C#Cc4ccc(OC)cc4)ccc31)[C@H](c1ccc(OCCO)cc1)N1[C@H](c3ccccc3)[C@H](c3ccccc3)OC(=O)[C@H]1[C@@H]2C(=O)N1CCCCCCC1 | 0.92 (inactive) | 0.768 | -2.09 | -15.8 (active) | -0.318 (inactive) | -0.217 (inactive)
CN1C(=O)C2C(C1=O)C1C=C(c3ccc(CO)cc3)C2C(c2cccs2)N1C (stereo unspecified) | 0.482 (inactive) | -0.202 | -2.32 | -6.12 (inactive) | -0.89 (inactive) | -0.76 (inactive)

— PubChem BioAssay
